Rows were chosen to be rich in hits. Some 10% of all compounds tested hit in one or more screens of this group.
HEK cytotox – Cytotoxic Profiling in HEK 293 Cell Line of Diverse Libraries Using Quantitative High-Throughput Screening. HEK 293 viability, ATP luminescence (CellTiter-Glo), 48-72 h. Potency, µM (doses to about 115 µM), without a hit: top-dose activity change, negative = cytotoxicity, most hits filed as inhibitors. 94,000 compounds, 6.6% hits. AID 1345083, 2018; note: % is set by controls: 0 for no effect and ±100 for the full control effect; nearly all actives have a fitted effect of over 60% in size
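Luminescence from cellular ATP, measured with CellTiter-Glo, indicates HEK 293 viability. Cells plated at 250 cells/well are treated with compound for 48 or 72 hr at 37 degree Celsius before reagent addition.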
FLuc inh-1 – Firefly luciferase inhibition profiling of diverse chemical library using quantitative high-throughput screening; Luciferin 4-monooxygenase (Photinus pyralis), P08659; purified P. pyralis luciferase, luminescence, biochemical; Potency, µM (doses to about 115 µM), actives largely listed as inhibitors; 76,000 compounds, 2.5% hits; note: % is set by controls: 0 for no effect and ±100 for the full control effect; nearly all actives have a fitted effect of over 65% in size
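Purified 10nM P. pyralis luciferase with 10uM D-luciferin and 10uM ATP in 50mM Tris acetate pH 7.5, 10mM Mg acetate, 0.01% Tween-20, 0.05% BSA. qHTS titration; luminescence read by CCD imager.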
GPT2 inhibitor – Primary qHTS assay for inhibitors of Glutamate pyruvate transaminase 2 (GPT2); Recombinant GPT2, coupled pyruvate oxidase/HRP Amplex Red fluorescence; 100,000 compounds, 0.25% hits; Potency, µM (doses to about 57.7 µM), inactives show at the top dose activity change, negative = inhibition, actives largely listed as inhibitors; note: % is set by controls: 0 for no effect and ±100 for the full control effect; nearly all actives have a fitted effect of over 60% in size
Target sequence (Q8TD30 whole entry, looked up): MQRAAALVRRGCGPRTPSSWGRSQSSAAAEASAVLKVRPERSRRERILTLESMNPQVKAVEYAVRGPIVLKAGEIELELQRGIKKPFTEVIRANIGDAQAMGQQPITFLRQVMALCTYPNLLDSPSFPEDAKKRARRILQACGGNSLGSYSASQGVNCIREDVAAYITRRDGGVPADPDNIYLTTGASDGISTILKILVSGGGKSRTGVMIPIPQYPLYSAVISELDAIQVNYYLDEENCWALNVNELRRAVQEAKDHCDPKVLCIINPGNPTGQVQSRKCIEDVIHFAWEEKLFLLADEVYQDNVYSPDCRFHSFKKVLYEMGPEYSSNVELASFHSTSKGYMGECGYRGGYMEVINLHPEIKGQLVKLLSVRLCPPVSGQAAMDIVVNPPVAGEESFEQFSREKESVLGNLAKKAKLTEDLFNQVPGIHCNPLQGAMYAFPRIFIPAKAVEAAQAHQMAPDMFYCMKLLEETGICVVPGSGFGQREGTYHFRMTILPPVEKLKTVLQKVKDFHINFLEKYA
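Recombinant GPT2 (10ng/uL) with 250uM a-KG and 2mM L-alanine, 30 min at room temperature, in HEPES pH 7.5 buffer. Pyruvate detected by pyruvate oxidase/HRP/Amplex Red fluorescence after 30 min in the dark; AOA (50uM) as positive control.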
NIH3T3 tox – Cytotoxic Profiling in NIH 3T3 Cell Line of Diverse Libraries Using Quantitative High-Throughput Screening. NIH 3T3 viability, CellTiter-Glo ATP luminescence, 48-72 h. Potency, µM (highest dose often 96.7 µM), inactives show at the highest dose activity change, negative = cytotoxicity, hits mostly inhibitors. 94,000 compounds, 4.3% hits. AID 1345082, 2018; note: % is set by controls: 0 for no effect and ±100 for the full control effect; nearly all actives have a fitted effect of over 55% in size
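Viability of NIH 3T3 cells after 48 or 72 hr compound treatment at 37 °C was assessed by CellTiter-Glo, with luminescence imaged following a 10 min room-temperature step.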
NPR1 antag – Natriuretic polypeptide receptor (hNpr1) antagonism - Primary qHTS; 76,000 compounds, 1.6% hits; AID 1347048, 2019; HEK293 hNpr1 GloSensor cGMP, ANP-stimulated luminescence; Potency, µM (highest dose often 46.3 µM), inactives show at the top dose activity change, negative = inhibition, usual class: inhibitors; calls by dose curve; note: % is set by controls: 0 for no effect and ±100 for the full control effect; nearly all actives have a fitted effect of over 60% in size
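Compound pre-incubated 30 min at room temperature on GloSensor-loaded HEK293 cells stably carrying hNpr1 and the pGS-40F cGMP biosensor. Stimulation uses hNppA at 0.1 nM final; luminescence is taken at baseline and 20 min post-agonist.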
FLuc SDR no ATP – Firefly luciferase (FLuc-C-HiBiT) SDR gain of signal screen - without ATP | shares compounds with FLuc inh-1 | AID 1963318, 2024 | Purified FLuc-C-HiBiT, Nano-Glo HiBiT luminescence, no ATP | 1,300 compounds, 7.8% hits | Potency, µM (highest dose often 32.7 µM), without a hit: top-dose activation (signal gain), hits mostly activators; note: nearly all actives have a fitted effect of over 55% in size
FLuc SDR ATP – Firefly luciferase (FLuc-C-HiBiT) SDR gain of signal screen - plus ATP | Potency, µM (highest dose often 32.7 µM), inactives show at the top dose activation (gain of signal), most hits filed as activators | 1,300 compounds, 8.7% hits | shares compounds with FLuc inh-1 | purified FLuc-C-HiBiT + ATP, HiBiT complementation luminescence;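 note: signal reports ligand binding via conformational change of the enzyme rather than luciferase catalysis; % of control where 0% means no effect; nearly all actives have a fitted effect of over 55% in size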
FLuc inh-2 – Firefly luciferase (FLuc-C-HiBiT) enzymatic inhibition screen - Functional assay; shares compounds with FLuc inh-1; purified FLuc-C-HiBiT enzyme, luciferin luminescence; Potency, µM (titrated, usually from 32.7 µM), inactives show top-dose activity change, negative = inhibition, actives largely listed as inhibitors; 1,300 compounds, 42% hits; AID 1963320, 2024; note: % is set by controls: 0 for no effect and ±100 for the full control effect; nearly all actives have a fitted effect of over 70% in size
Active calls of the source: *; i = inactive; u = inconclusive; x = no result shown; [ ] = remark or other dose. Unless noted, calls come from the whole dose curve; as a rule, active = well fitted curve in the direction sought with a large enough effect; inconclusive = small, poorly fitted or top-dose-only effect, or another doubt; inactive = no such curve, though single readings can be large; an effect the other way counts as inactive or inconclusive. Potency is the fitted concentration of half-maximal effect.

SMILES	HEK cytotox	FLuc inh-1	GPT2 inhibitor	NIH3T3 tox	NPR1 antag	FLuc SDR no ATP	FLuc SDR ATP	FLuc inh-2
Cc1ccc(C2NC(=O)N(CC(=O)Nc3cc(F)ccc3F)C3=C2C(=O)OC3)cc1 (centres undefined)	u	i	i	-26%	-1%	x	x	x
CC(C)CN[C@H]1CO[C@H]2[C@@H]1OC[C@@H]2Nc1nccc(C(C)(C)C)n1	u	i	i	-28%[174 µM]	u	x	x	x
O=C(NC1CCN(Cc2cccc(-c3cccs3)c2)CC1)c1ccc(C(F)(F)F)cc1	u	x	i	u	x	x	x	x
COc1ccc(CNC(=O)N2CCc3c(nc(-c4ccc(OC)cc4)[nH]c3=O)C2)cc1	2%	i	i	-2%	-1%	x	x	x
c1ccc(-c2ccnc(NCCc3c[nH]c4ccccc34)n2)nc1	u	8.9µM*	-4%	u	-27%	16%	12%	u
COc1ccc(-c2noc(-c3cccn3CC(=O)Nc3ccc(N(C)C)cc3)n2)cc1F	u	i	3%	-29%	-13%	x	x	x
CN1CCC(CNc2nccc(C3(c4ccccc4Cl)CCNCC3)n2)C1 (centres undefined)	-22%	i	-1%	-20%	-4%	x	x	x
O=C(NCc1ccc(Cl)cc1)C1CCc2nnc(CN[S+](=O)([O-])c3ccccc3Cl)n21 (centres undefined)	0%	x	-7%	-27%	x	x	x	x
COc1ccc(-n2nc(C)c([C@@H]3C=C[C@@H](NC(=O)NCc4ccccc4)C3)c2C)cc1	u	1.1µM*	i	u	8.9µM*	u	19%[49.3 µM]	6.4µM*
O=C(Cc1cccc(Cl)c1)N1CCn2c(nnc2-c2ccccc2)C1	-21%	2.8µM*	1%	u	-24%	14%	19%	u
C=CCN1CC(C(=O)N2CCC3(CCC(=O)N(C4CC4)C3)CC2)CC1=O (centres undefined)	0%	i	-11%	-1%	7%	x	x	x
O=C(O)C1(Oc2ccc3ccccc3c2)CCN(c2ncnc3nc[nH]c23)CC1	-15%	i	3%	-2%	14%	11%	12%	-12%
COCCNC(=O)[C@@H]1C[C@H](Oc2cccnc2)CN1S(=O)(=O)c1cccc(OC)c1	u	i	0%	-16%	3%	x	x	x
COc1ccc([C@@H]2Sc3ccccc3NC(=O)[C@@H]2O)cc1	x	x	-10%	x	x	x	x	x
O=C(NCCNC(=O)c1ccccn1)c1ccc(-c2cncnc2)cc1	3%[172 µM]	x	x	-8%[138 µM]	x	x	x	x
COc1ccc(NC(=O)Nc2nnc(C)s2)cc1	x	x	x	x	x	24%	13%	u
CN(C(=O)CCc1nc2ccccc2[nH]1)C1CCc2nn(C)c(=O)n2CC1 (centres undefined)	i	i	i	-6%	-2%	x	x	x
Cc1ccc2nc(-c3ccc(NC(=O)c4ccc(S(C)(=O)=O)cc4)cc3)sc2c1	x	x	x	x	x	13%	8%	-1%
CC(C(=O)NCc1ccc(OC(F)(F)F)cc1)C1CCOCC1 (centres undefined)	5%	i	i	-1%	5%	x	x	x
O=C(Nc1ccccc1)N[C@H]1CO[C@H]2[C@@H]1OC[C@@H]2Nc1nccc(C2CCCC2)n1	-30%[172 µM]	i	-1%[88.5 µM]	u	2%[70.6 µM]	x	x	x
CC(NC(=O)c1cc2c(s1)CCN(C(=O)c1ccccc1)C2)c1ccc(F)cc1 (centres undefined)	u	i	i	u	-16%	x	x	x
